Laboratory results as given in PubChem BioAssay.
Several values for one entry are separate records, joined by “and”; a condition that tells them apart may be missing. Identical values can stand only once. Activity calls are given as the source filed them.

What was measured:
[1] = test system: PRMT1 (protein arginine N-methyltransferase 1); test: small molecules binding arginine methyltransferase PRMT1 – biochemical, small-molecule microarray, 635 nm fluorescence, primary screen (AID 1088); settings: higher = more signal;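 further: binding of Prmt1 protein to compounds spotted on small-molecule microarray slides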
[2] = growth effects on S. cerevisiae YJM789 – YJM789 clinical isolate, OD600, 24 h, basal, primary screen (AID 1089); settings: higher = more signal, called active from +8 up or from −8 down;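 further: growth of clinical yeast isolate S. cerevisiae YJM 789 seeded 1000 cells per well; test concentration not given here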
[3] = S. pombe growth modifiers, basal conditions – strain 972, OD600, 24 h, no modulator, primary screen (AID 1090);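 further: basal condition with compound alone and no growth modifier present; test concentration not given here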; settings: S. pombe 972 growth, higher = more signal, called active from +8 up or from −8 down
[4] = budding yeast growth modifiers under rapamycin – strain BY4716, OD600, 96 h, primary screen (AID 1091); further: test concentration not given here; settings: S. cerevisiae BY4716 + rapamycin, higher = more signal, called active from +8 up or from −8 down
[5] = biological target: Torsin-1A-interacting protein 2 (Homo sapiens) (UniProt Q8NFQ8); test: small molecules binding lysate-expressed LULL1 – cell lysate, human LULL1 lysate, 635/667 nm fluorescence, primary screen (AID 1092); settings: small-molecule microarray, hLULL1 lysate binding, 635 nm fluorescence; higher = more signal;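 further: probe is lysate of COS7 cells overexpressing human LULL1; score merges per-feature 667 nm fluorescence with signal-to-noise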
[6] = optical density change of DRC41 E. coli – strain DRC41, OD650, 24 h, E. coli filamentation project, primary screen (AID 1093);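 further: MC1000 strain lacking acrAB efflux and sulA so SOS filamentation is blocked; test concentration not given here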; settings: E. coli DRC41 growth, higher = more signal, called active from +8 up or from −8 down
[7] = probe aLefty2 binding to arrayed compounds – biochemical, biotinylated probe, 635/667 nm fluorescence, primary screen (AID 1094); settings: small-molecule microarray, higher = more signal;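 further: score merges spot fluorescence near 667 nm with spot signal-to-noise ratio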
[8] = test system: Noggin (protein binding on small-molecule microarray); test: small molecules binding Noggin protein – biochemical, 635/667 nm fluorescence, primary screen (AID 1095); settings: 635 nm fluorescence, higher = more signal;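 further: score merges 667 nm feature fluorescence with signal to noise over triplicate slides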
[9] = biological target: Neurogenic locus notch homolog protein 3 (Homo sapiens) (UniProt Q9UM47); test: small molecules binding NOTCH3 protein – biochemical, 635/667 nm fluorescence, primary screen (AID 1096); settings: small-molecule microarray, 635 nm fluorescence, higher = more signal
[10] = probe aEGFR binding to arrayed compounds – biochemical, biotinylated probe, 635/667 nm fluorescence, primary screen (AID 1097); settings: small-molecule microarray, higher = more signal;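 further: probe is a biotinylated anti-EGFR antibody binding compounds printed on slides; score combines fluorescence near 667 nm and signal to noise of each spot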
[11] = test system: Plasmodium falciparum Sir2 (PF13_0152, Sir2A); test: Plasmodium falciparum Sir2A binding compounds – biochemical, small-molecule microarray, 635 nm fluorescence, primary screen (AID 1098); settings: fluorescence 635 nm, higher = more signal;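 further: score merges spot fluorescence intensity with its signal-to-noise ratio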
[12] = probe aDKK1 binding to arrayed compounds – biochemical, biotinylated probe, 635/667 nm fluorescence, primary screen (AID 1099); settings: small-molecule microarray, higher = more signal;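 further: score merges 667nm spot fluorescence with signal to noise across triplicate slides; reference of the scale not given here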
[13] = probe aCHRDL2 binding to arrayed compounds – biochemical, biotinylated probe, 635/667 nm fluorescence, primary screen (AID 1100); settings: small-molecule microarray, higher = more signal
[14] = change in splice reporter luminescence, either direction, cell-based, HEK293, spliceosome inhibition project, primary screen (AID 1101); settings: HEK293 splicing luciferase reporter, 24 h, higher = more signal, called active from +8 up or from −8 down;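 further: HEK293 cells carrying a splicing-competent luciferase reporter gene; test concentration not given here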
[15] = biological target: Fibroblast growth factor 10 (Homo sapiens) (UniProt O15520); test: compounds binding fibroblast growth factor 10 – biochemical, small-molecule microarray, 635 nm fluorescence, primary screen (AID 1102); settings: FGF10 binding, fluorescence 635 nm, higher = more signal
[16] = test system: glycogen synthase kinase-3 (GSK3A per assay name; protocol says GSK3B); test: compounds binding glycogen synthase kinase-3 – biochemical, small-molecule microarray, 635 nm fluorescence, GSK3A, primary screen (AID 1103); settings: fluorescence 635 nm, higher = more signal; further: the record names both GSK3A and GSK3B
[17] = biological target: Epidermal growth factor receptor (Homo sapiens) (UniProt P00533); test: compounds binding epidermal growth factor receptor – biochemical, small-molecule microarray, 635 nm fluorescence, primary screen (AID 1104); settings: EGFR binding, higher = more signal;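 further: score merges 667 nm emission intensity with spot signal to noise over triplicate slides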
[18] = biological target: Follistatin-related protein 3 (Homo sapiens) (UniProt O95633); test: compounds binding follistatin-related protein 3 – biochemical, small-molecule microarray, 635 nm fluorescence, primary screen (AID 1105); settings: FSTL3 binding, higher = more signal;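 further: score merges emission near 667 nm and signal to noise per printed spot across three slides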
[19] = biological target: Dickkopf-related protein 1 (Homo sapiens) (UniProt O94907); test: small molecules binding DKK1 protein – biochemical, small-molecule microarray, 635 nm fluorescence scan, primary screen (AID 1106); settings: higher = more signal;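 further: score merges emission near 667 nm with signal to noise over three replicate slides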
[20] = test system: Inhibin beta A chain (activin A); test: small molecules binding activin A – biochemical, small-molecule microarray, 635 nm fluorescence scan, primary screen (AID 1107); settings: INHBA, higher = more signal;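 further: mouse activin A protein probed at 4.33 µg/mL on printed slides; score merges bound-protein fluorescence near 667 nm with spot signal-to-noise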

Chain of Follistatin-related protein 3 (Homo sapiens) (O95633 whole entry, looked up): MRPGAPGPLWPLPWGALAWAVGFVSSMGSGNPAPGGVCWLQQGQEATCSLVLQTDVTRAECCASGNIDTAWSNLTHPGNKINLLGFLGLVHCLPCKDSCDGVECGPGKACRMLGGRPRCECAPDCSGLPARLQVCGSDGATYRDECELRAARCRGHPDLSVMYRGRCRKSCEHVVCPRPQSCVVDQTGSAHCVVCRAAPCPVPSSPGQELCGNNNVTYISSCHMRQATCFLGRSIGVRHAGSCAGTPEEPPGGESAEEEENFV
Chain of Torsin-1A-interacting protein 2 (Homo sapiens) (Q8NFQ8 whole entry, looked up): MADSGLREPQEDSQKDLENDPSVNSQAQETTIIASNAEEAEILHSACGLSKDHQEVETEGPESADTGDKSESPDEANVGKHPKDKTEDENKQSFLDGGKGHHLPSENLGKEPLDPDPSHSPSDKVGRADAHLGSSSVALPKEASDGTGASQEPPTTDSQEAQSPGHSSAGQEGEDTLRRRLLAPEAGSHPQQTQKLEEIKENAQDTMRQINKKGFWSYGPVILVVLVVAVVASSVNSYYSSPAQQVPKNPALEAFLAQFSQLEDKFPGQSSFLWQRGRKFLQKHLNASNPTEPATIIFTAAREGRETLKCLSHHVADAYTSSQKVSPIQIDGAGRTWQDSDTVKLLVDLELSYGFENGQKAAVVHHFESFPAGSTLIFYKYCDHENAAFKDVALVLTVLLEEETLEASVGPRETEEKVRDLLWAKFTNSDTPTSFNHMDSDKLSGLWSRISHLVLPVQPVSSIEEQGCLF
Chain of Dickkopf-related protein 1 (Homo sapiens) (O94907 whole entry, looked up): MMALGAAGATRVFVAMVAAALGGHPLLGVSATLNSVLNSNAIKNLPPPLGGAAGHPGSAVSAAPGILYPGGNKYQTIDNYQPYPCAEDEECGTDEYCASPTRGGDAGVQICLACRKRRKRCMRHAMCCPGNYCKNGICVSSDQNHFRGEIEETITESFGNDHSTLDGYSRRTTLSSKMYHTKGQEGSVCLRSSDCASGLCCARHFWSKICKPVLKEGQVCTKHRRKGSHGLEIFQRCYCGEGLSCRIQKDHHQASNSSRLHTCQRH
Chain of Neurogenic locus notch homolog protein 3 (Homo sapiens) (Q9UM47 whole entry, looked up): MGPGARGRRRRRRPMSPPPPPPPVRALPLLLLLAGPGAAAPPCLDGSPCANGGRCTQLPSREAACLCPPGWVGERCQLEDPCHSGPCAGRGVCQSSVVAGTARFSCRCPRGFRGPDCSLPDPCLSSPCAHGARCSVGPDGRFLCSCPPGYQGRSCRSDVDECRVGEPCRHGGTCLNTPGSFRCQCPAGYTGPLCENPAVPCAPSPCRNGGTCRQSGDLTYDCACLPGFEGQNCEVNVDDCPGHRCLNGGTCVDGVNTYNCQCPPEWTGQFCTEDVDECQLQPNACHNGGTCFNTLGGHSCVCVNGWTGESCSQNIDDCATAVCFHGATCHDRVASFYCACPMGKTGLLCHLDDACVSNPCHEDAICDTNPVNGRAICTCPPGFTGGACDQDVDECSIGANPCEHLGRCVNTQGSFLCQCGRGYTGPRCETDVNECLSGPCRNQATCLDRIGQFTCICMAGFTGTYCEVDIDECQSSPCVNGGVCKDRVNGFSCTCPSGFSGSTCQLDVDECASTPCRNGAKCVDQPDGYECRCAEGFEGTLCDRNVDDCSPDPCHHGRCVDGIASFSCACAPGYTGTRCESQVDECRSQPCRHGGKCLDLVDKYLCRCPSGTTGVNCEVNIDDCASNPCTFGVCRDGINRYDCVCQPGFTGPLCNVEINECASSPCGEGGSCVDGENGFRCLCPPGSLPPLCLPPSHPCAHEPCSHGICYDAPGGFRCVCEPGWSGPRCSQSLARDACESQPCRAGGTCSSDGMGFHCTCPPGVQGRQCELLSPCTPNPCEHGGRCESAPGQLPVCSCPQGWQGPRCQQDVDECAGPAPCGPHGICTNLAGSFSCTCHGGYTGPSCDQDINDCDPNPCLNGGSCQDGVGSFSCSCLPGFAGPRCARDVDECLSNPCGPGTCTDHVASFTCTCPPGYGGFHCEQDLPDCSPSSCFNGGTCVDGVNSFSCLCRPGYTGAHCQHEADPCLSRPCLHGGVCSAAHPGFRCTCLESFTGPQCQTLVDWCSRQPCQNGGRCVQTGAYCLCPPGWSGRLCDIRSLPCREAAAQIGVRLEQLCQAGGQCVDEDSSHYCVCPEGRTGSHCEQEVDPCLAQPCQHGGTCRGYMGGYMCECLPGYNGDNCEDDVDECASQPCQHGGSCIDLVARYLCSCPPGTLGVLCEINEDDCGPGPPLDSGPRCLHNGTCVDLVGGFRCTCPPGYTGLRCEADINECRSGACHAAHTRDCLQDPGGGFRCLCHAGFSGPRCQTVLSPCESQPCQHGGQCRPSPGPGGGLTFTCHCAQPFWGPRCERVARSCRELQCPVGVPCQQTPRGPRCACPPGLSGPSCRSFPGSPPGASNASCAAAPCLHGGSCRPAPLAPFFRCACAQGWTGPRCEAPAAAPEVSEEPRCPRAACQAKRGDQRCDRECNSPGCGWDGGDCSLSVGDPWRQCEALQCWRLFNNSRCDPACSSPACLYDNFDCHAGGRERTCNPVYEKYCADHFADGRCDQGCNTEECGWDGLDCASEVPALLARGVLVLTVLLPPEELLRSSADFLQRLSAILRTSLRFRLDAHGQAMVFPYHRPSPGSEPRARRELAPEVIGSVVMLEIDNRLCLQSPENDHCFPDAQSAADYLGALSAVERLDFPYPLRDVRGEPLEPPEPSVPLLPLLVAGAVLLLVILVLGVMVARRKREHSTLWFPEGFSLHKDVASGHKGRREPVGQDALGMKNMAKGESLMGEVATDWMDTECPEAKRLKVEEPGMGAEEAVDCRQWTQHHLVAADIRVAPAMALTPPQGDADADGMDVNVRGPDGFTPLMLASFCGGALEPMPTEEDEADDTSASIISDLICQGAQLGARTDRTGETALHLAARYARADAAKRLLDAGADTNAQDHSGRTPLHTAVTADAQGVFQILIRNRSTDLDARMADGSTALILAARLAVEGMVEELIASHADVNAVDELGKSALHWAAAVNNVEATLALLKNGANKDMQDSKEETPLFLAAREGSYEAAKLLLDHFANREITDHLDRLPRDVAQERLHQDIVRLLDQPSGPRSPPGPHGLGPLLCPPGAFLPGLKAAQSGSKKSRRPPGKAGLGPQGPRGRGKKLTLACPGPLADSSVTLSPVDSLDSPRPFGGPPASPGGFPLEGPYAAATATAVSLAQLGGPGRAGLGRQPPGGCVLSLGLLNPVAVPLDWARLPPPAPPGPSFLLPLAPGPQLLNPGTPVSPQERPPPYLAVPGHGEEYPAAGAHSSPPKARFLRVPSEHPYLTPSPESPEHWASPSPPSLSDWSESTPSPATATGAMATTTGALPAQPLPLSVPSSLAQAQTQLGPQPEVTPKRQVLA
Chain of Epidermal growth factor receptor (Homo sapiens) (P00533 whole entry, looked up): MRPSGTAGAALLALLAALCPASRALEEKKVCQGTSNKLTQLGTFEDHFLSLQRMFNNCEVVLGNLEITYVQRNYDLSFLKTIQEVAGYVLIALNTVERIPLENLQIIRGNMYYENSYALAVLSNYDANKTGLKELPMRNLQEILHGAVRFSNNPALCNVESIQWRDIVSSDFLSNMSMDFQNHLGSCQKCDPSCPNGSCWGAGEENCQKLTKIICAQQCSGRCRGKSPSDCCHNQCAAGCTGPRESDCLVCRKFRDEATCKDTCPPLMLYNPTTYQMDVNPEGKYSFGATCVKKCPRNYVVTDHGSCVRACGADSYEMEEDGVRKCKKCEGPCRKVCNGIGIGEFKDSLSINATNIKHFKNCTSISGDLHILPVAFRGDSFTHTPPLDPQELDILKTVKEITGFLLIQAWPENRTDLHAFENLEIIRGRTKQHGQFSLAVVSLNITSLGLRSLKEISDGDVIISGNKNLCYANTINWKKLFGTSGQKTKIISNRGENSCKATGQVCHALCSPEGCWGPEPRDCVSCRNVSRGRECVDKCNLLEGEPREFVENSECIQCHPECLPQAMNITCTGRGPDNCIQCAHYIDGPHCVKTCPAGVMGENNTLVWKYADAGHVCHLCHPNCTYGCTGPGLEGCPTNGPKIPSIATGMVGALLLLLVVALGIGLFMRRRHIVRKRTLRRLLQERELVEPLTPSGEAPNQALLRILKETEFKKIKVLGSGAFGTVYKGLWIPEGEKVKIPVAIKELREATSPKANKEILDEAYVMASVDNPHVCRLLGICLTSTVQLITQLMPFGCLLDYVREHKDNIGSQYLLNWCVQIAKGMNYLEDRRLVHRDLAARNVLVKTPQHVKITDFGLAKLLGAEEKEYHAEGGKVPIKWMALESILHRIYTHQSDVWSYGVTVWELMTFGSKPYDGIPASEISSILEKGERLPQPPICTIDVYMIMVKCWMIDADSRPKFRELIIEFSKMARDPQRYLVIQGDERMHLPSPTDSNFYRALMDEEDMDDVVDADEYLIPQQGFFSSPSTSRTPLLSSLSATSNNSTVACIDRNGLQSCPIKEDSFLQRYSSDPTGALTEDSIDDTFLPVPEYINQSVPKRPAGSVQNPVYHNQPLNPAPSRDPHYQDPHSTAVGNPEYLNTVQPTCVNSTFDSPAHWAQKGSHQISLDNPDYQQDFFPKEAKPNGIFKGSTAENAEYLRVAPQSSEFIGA
Chain of Fibroblast growth factor 10 (Homo sapiens) (O15520 whole entry, looked up): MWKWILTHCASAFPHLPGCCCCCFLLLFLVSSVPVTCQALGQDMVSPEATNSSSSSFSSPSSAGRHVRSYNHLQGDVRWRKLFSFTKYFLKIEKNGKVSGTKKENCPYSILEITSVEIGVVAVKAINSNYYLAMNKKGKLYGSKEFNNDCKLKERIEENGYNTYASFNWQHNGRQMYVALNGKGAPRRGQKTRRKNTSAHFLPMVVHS

C=CCN(C(=O)C1N(c2c(Cl)cccc2CO)C(=O)C2C(C(=O)O)C3C=CC21O3)c1ccc(OC)cc1 (stereo not given)
composite z-score [1]: -0.406 and -0.949 | z-score [2]: 0.188 (inactive) and -1.76 (inactive) | z-score [3]: 0.0331 (inactive) and -1.23 (inactive) | z-score [4]: -0.362 (inactive) and -0.691 (inactive) | composite z-score [5]: -0.51 and -1.41 | z-score [6]: 1.82 (inactive) and 2.06 (inactive) | composite z-score [7]: -0.652 and -0.252 | composite z-score [8]: -1.05 and -1.85 | composite z-score [9]: -0.306 and -0.737 | composite z-score [10]: -0.327 and -0.236 | composite z-score [11]: 1.51 and -0.251 | composite z-score [12]: -0.0248 and -0.257 | composite z-score [13]: 0.804 and 0.73 | z-score [14]: -1.1 (inactive) and -0.88 (inactive) | composite z-score [15]: -1.56 and -2.01 | composite z-score [16]: -1.29 and -0.754 | composite z-score [17]: -1.86 and -2.26 | composite z-score [18]: -1.4 and -2.14 | composite z-score [19]: -1.99 and -2.35 | composite z-score [20]: -1.12 and -3.24

COC(=O)C1=C(C)N(Cc2ccccc2)[C@]23O[C@](C(=O)OC)(C(=O)N2[C@@H]1c1ccccc1)[C@@H](c1ccccc1)[C@@H]3C(=O)c1ccccc1
composite z-score [1]: 0.618 and 0.917 | z-score [2]: -1.15 (inactive) and -0.583 (inactive) | z-score [3]: -3.18 (inactive) and -1.19 (inactive) | z-score [4]: -1.82 (inactive) and -0.776 (inactive) | composite z-score [5]: 0.869 and 0.031 | z-score [6]: -0.0517 (inactive) and 0.951 (inactive) | composite z-score [7]: -0.185 and 0.0062 | composite z-score [8]: 0.115 and 0.974 | composite z-score [9]: 0.58 and 0.216 | composite z-score [10]: 0.0557 and -0.0428 | composite z-score [11]: -0.104 and 0.177 | composite z-score [12]: 0.107 and 0.263 | composite z-score [13]: -0.0791 and -0.347 | z-score [14]: -1.55 (inactive) and -0.5 (inactive) | composite z-score [15]: 0.0494 and 0.417 | composite z-score [16]: 0.338 and -0.145 | composite z-score [17]: 0.0596 and 0.511 | composite z-score [18]: 0.208 and 0.524 | composite z-score [19]: 0.217 and 0.967 | composite z-score [20]: -0.431 and 1.21

CC(C)=NOCc1ccc(-c2cn([C@@H]3COC[C@H]3O)nn2)cc1
composite z-score [1]: -0.253 | z-score [2]: 0.279 (inactive) | z-score [3]: 0.132 (inactive) | z-score [4]: -0.738 (inactive) | composite z-score [5]: 0.226 | z-score [6]: 0.484 (inactive) | composite z-score [7]: 0.0434 | composite z-score [8]: 0.485 | composite z-score [9]: -0.328 | composite z-score [10]: -0.0025 | composite z-score [11]: -0.257 | composite z-score [12]: -0.123 | composite z-score [13]: -0.764 | z-score [14]: 1.04 (inactive) | composite z-score [15]: 0.506 | composite z-score [16]: 0.114 | composite z-score [17]: 0.309 | composite z-score [18]: 0.273 | composite z-score [19]: 0.455 | composite z-score [20]: 0.147

CC(C)[Si]1(C(C)C)OCc2cc(C3CC3)nc(CCc3ccccc3)c21
composite z-score [1]: -0.834 and 0.139 | z-score [2]: 0.289 (inactive) and 0.35 (inactive) | z-score [3]: -1.32 (inactive) and 0.134 (inactive) | z-score [4]: 0.725 (inactive) and 0.474 (inactive) | composite z-score [5]: -0.597 and 0.259 | z-score [6]: -0.102 (inactive) and -1.01 (inactive) | composite z-score [7]: -0.22 and -0.0956 | composite z-score [8]: -0.27 and 0.258 | composite z-score [9]: -0.149 and 0.351 | composite z-score [10]: -0.109 and -0.0147 | composite z-score [11]: -0.534 and -0.371 | composite z-score [12]: 0.0295 and -0.146 | composite z-score [13]: 0.221 and -0.262 | z-score [14]: -0.383 (inactive) and 0.693 (inactive) | composite z-score [15]: -0.348 and 0.0251 | composite z-score [16]: -0.897 and 0.178 | composite z-score [17]: 0.105 and 0.15 | composite z-score [18]: -0.238 and 0.195 | composite z-score [19]: -0.293 and 0.135 | composite z-score [20]: 0.768 and 0.242

CCOC(=O)c1ccc(NC(=O)O[C@H]2[C@H](OC(=O)Nc3ccccc3)[C@@H](OC(=O)Nc3ccccc3)[C@@H](OC)O[C@@H]2CO)cc1
composite z-score [1]: 1.53 and 1.54 | z-score [2]: 1.77 (inactive) and 1.97 (inactive) | z-score [3]: 1.07 (inactive) and 1.71 (inactive) | z-score [4]: 4.37 (inactive) and 7.27 (inactive) | composite z-score [5]: 3.22 and 3.23 | z-score [6]: -0.221 (inactive) and -1 (inactive) | composite z-score [7]: 0.244 and 0.0626 | composite z-score [8]: 0.893 and 0.71 | composite z-score [9]: 1.02 and 1.08 | composite z-score [10]: 0.145 and 0.11 | composite z-score [11]: 1.54 and 1.64 | composite z-score [12]: 1 | composite z-score [13]: 0.861 and 0.911 | z-score [14]: 1.59 (inactive) and -0.984 (inactive) | composite z-score [15]: 1.13 and 1.42 | composite z-score [16]: 1.24 and 1.34 | composite z-score [17]: 0.329 and 0.0234 | composite z-score [18]: 1.34 and 1.42 | composite z-score [19]: 0.414 and 0.17 | composite z-score [20]: 0.375 and 0.563

CO[C@H]1COC(=O)[C@H](C)NC(=O)CC=C[C@@H](C)[C@H](OC)COC(=O)CC=C[C@@H]1C
composite z-score [1]: 1.4 | z-score [2]: 1.17 (inactive) | z-score [3]: 0.306 (inactive) | z-score [4]: 1.13 (inactive) | composite z-score [5]: -0.247 | z-score [6]: 1.3 (inactive) | composite z-score [7]: -0.235 | composite z-score [8]: 1.32 | composite z-score [9]: 0.164 | composite z-score [10]: 0.0556 | composite z-score [11]: 0.523 | composite z-score [12]: -0.785 | composite z-score [13]: -1.62 | z-score [14]: 0.506 (inactive) | composite z-score [15]: 0.504 | composite z-score [16]: 1.04 | composite z-score [17]: 1.49 | composite z-score [18]: 1.45 | composite z-score [19]: 1.62 | composite z-score [20]: 1.68

Cc1cc2c(nc1C)CCCN2CC(O)CN1CCCc2nc(-c3ccc(Br)cc3)ccc21 (stereo not given)
composite z-score [1]: 1.55 and 1.54 | z-score [2]: 0.612 (inactive) and 1.25 (inactive) | z-score [3]: -3.62 (inactive) and -0.716 (inactive) | z-score [4]: -1.15 (inactive) and -0.578 (inactive) | composite z-score [5]: 1.25 and 1.75 | z-score [6]: -0.804 (inactive) and 0.109 (inactive) | composite z-score [7]: 0.467 and 0.823 | composite z-score [8]: 1.02 and 0.741 | composite z-score [9]: 1.1 and 1.11 | composite z-score [10]: 0.304 and 0.48 | composite z-score [11]: 1.16 and 0.822 | composite z-score [12]: 0.116 and 1.46 | composite z-score [13]: 0.334 and 0.608 | z-score [14]: -0.605 (inactive) and -0.58 (inactive) | composite z-score [15]: 1.21 and 1.31 | composite z-score [16]: 1.29 and 1.14 | composite z-score [17]: 0.852 and 1.05 | composite z-score [18]: 1.43 and 1.25 | composite z-score [19]: 1.06 and 1.08 | composite z-score [20]: 1.33 and 1.31

CO[C@H]1COC(=O)CC=C[C@@H](C)COC(=O)[C@@H](OCc2ccccc2)C=C[C@@H]1C
composite z-score [1]: 1.47 | z-score [2]: -0.744 (inactive) | z-score [3]: -1.31 (inactive) | z-score [4]: -0.855 (inactive) | composite z-score [5]: -0.404 | z-score [6]: 0.973 (inactive) | composite z-score [7]: -0.353 | composite z-score [8]: 2.02 | composite z-score [9]: -0.294 | composite z-score [10]: -0.135 | composite z-score [11]: 0.661 | composite z-score [12]: -0.533 | composite z-score [13]: -1.54 | z-score [14]: 0.19 (inactive) | composite z-score [15]: 0.241 | composite z-score [16]: 1.1 | composite z-score [17]: 0.831 | composite z-score [18]: 1.32 | composite z-score [19]: 0.644 | composite z-score [20]: 1.57
